HPGD block – HPGD (human) dehydrogenase inhibition; P15428; purified HPGD, NADH fluorescence kinetic, PGE2 substrate; Potency, µM, for the others: top-dose activity change, negative = inhibition, actives largely listed as inhibitors; actives 4.3% (n = 150,000); active means well fitted inhibition curve with a large enough effect, not every such curve was filed as active; inconclusive means small, poorly fitted or top-dose-only effect, or another doubt; inactive means no such curve, though single readings can be large or run the other way; further: potency means the concentration at half of the fitted maximal effect
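20 nM HPGD preincubated 15 min at room temperature with compound in 50 mM Tris-HCl pH 8, 0.01% Tween 20. Started with 1 mM NAD+ and 30 uM prostaglandin E2; NADH fluorescence (360/450 nm) read 5 times over 30-s intervals, last minus first.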
PNC inhibitor – perinucleolar compartment assembly inhibition; PC3M PTB-GFP, PNC prevalence imaging, 16 h; stronger effect = lower value; activity change (PNC), negative = inhibition, % at 10 µM; actives 3.1% (n = 140,000);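 active means readout at or below -70, meaning at least 70% loss of cells showing the perinucleolar compartment, a nuclear body marking cancer cells; inconclusive means readout between -30 and a set limit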;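 further: plate controls were DMSO wells for no effect and camptothecin positive control wells for full effect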
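Compounds are pinned in duplicate onto adhered PC3M cells stably expressing GFP-tagged PTB and incubated 16 h at 37 C. Cells are then fixed, nuclei stained with Hoechst, and PNC-positive cells counted.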
12-hLO inh – blocks human 12-lipoxygenase activity | P18054 | Potency, µM (highest dose often 57.1 µM), for the others: at the top dose activity change, negative = inhibition, actives largely listed as inhibitors | purified 12-hLO, xylenol orange hydroperoxide absorbance | actives 0.12% (n = 150,000); further: potency means the concentration at half of the fitted maximal effect; nearly all actives have a fitted effect of over 55% in size
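Hydroperoxide formation by human 12-lipoxygenase from 40 uM arachidonic acid was followed colorimetrically via ferric-xylenol orange complex, using the 573/405 nm absorbance ratio. Enzyme concentration was 150 nM, with 30 min reaction at room temperature.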
IMPase inh – membrane-permeable compound that blocks inositol monophosphatase; inhibition (IP1 accumulation), % at 46.1 µM; P97697; CHO-M1 cells, IP1 accumulation, HTRF TR-FRET ratio; 120,000 tested, under 10 active; active means well fitted curve in the direction sought with a large enough effect in the signal ratio, not every such curve was filed as active; inconclusive means small, poorly fitted or top-dose-only effect, or a change in a side signal; inactive means no such curve, though single readings can be large or run the other way; the % refers to the signal ratio;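 further: cells stimulated with carbachol in lithium chloride buffer; plate controls were DMSO basal wells for no effect and reference inhibitor wells for full effect; higher means more IMPase inhibition seen as more IP1 and lower FRET ratio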
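Seeded CHO-M1 cells were dosed with compound at up to 46 uM, stimulated with carbachol for 30 min, then lysed in IP-One detection reagents. Higher IP1 lowers the TR-FRET signal.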
ALOX15B inhib – inhibitors of human 15-lipoxygenase 2 (ALOX15B); Potency, µM (doses to about 57.1 µM), inactives show at the highest dose activity change, negative = inhibition, hits mostly inhibitors; O15296; actives 0.56% (n = 110,000); purified 15hLO-2, xylenol orange hydroperoxide absorbance; AID 881; further: potency means the concentration at half of the fitted maximal effect; nearly all actives have a fitted effect of over 60% in size
Target sequence (O15296 whole entry, looked up): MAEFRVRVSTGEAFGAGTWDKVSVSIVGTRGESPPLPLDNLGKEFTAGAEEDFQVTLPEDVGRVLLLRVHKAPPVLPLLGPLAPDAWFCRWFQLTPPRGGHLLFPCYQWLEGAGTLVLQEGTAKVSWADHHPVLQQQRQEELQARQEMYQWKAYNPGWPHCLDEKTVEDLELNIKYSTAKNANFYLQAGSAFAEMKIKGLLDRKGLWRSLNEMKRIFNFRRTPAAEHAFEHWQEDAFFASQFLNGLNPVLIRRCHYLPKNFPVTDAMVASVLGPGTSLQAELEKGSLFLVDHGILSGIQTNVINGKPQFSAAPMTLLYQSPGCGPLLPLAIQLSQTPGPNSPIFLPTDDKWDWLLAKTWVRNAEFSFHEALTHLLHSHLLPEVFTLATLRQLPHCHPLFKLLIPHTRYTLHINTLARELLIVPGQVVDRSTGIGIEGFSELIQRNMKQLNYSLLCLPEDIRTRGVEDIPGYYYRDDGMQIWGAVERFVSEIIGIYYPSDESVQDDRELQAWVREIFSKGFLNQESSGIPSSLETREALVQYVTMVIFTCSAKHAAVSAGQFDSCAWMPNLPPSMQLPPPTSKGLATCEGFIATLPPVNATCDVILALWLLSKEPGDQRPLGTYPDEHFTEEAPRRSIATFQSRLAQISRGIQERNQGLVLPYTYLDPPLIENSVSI
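Purified human 15hLO-2 (50 nM) preincubated 15 min with compound, then 45 uM arachidonic acid for 90 min at RT in 25 mM Hepes pH 7.5, 0.01% Triton X-100. Hydroperoxide detected by Fe-xylenol orange; 573/405 nm absorbance ratio.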
IMPase Li inh – membrane-permeable IMPase blocker, potentiated with lithium | CHO-M1 cells, IP1 TR-FRET (IP-One), carbachol + lithium | Potency, µM (highest dose often 59.4 µM), for inactives: at the top dose activity, negative = IMPase inhibition, most hits filed as inhibitors | actives 0.35% (n = 210,000) | AID 1457;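 further: IP1 builds up when IMPase is blocked and the TR-FRET signal falls; potency means the concentration at half of the fitted maximal effect; plate controls were basal vehicle for no effect and high inhibitor control for full effect; nearly all actives have a fitted effect of over 50% in size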
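IP1 accumulation measured by competitive TR-FRET in lysed CHO-M1 cells after 30 min compound exposure at 37C, with a small lithium addition to potentiate weak responses. Hill-equation AC50 from ratio and donor-channel data.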
Starred values were filed as active, the others as inactive; ? = inconclusive; nt = no result shown; [ ] = remark or other dose. Only some compounds are listed: those with a hit (about 5.4% of all), similar ones and a draw of the others. Unless noted, the call rests on the fitted dose curve; in most records, active means well fitted curve in the direction sought with a large enough effect; inconclusive means small, poorly fitted or top-dose-only effect, or another doubt; inactive means no such curve, though single readings can be large; an effect the other way counts as inactive or inconclusive. Unless noted, on the % scale 0 is the no-effect control and ±100 the full control effect.

SMILES	HPGD block	PNC inhibitor	12-hLO inh	IMPase inh	ALOX15B inhib	IMPase Li inh
Oc1cc(CN2COc3ccccc32)c(O)cc1CNC1CCCCC1	1.6µM*	nt	10%[11.4 µM]	nt	3.2µM*	-5%
Cc1cccc(/C(N)=N/OC(=O)c2ccc(Cl)cc2Cl)c1	16µM*	-2	1%	nt	nt	0%
COc1ccccc1CC(=O)NCc1ccc2c(c1)OCO2	14µM*	-23	-5%	?	-8%	36%[38.3 µM]
O=C(Nc1cccnc1)c1ccc(COc2ccccc2Cl)o1	14µM*	-2	1%	7	8%	-8%[38.3 µM]
COc1ccc(C(=O)NCc2nnc(SCC(=O)N3CCc4ccccc43)n2Cc2ccccc2)cc1	-17%	-100*	-1%	nt	nt	2%
COc1ccc(Cn2nnc3c(=O)[nH]c(C4CCCN(C(=O)c5ccccc5)C4)nc32)cc1 (centres undefined)	13µM*	44	6%	-9	nt	0%
O=c1cc(-c2cccc(-c3ccc(C(F)(F)F)cc3)c2)c2cc3c(cc2o1)OCO3	-12%	nt	-2%[0.00818 µM]	nt	-18%[0.0915 µM]	5%
COC(=O)c1ccc(SCC(=O)NC2CCCC2)c([N+](=O)[O-])c1	35µM*	52	-1%	nt	nt	2%
Cc1ccc(NC(=O)C2CCN(S(=O)(=O)c3c(C)[nH]c(=O)[nH]c3=O)CC2)cc1	-3%	-98*	2%	-3[1.84 µM]	6%[11.4 µM]	10%[38.3 µM]
O=[N+]([O-])/C(=C\Nc1ccccc1Cl)S(=O)(=O)c1ccccc1	32µM*	-25	-16%	4	-6%	8%[38.3 µM]
Cc1nc(N2CCOCC2)c2nc(-c3ccccc3)n(CCN3CCCCC3)c2n1	?	nt	0%	nt	25%	6%
CCCCCCOc1ccc(C(CC(N)=O)C(=O)O)cc1 (centres undefined)	nt	nt	nt	nt	nt	4%
S=c1nc(-c2ccccc2Br)[nH][nH]1	13µM*	?	-7%	4	nt	-1%
O=C(COC(=O)C1CC2C=CC1C2)Nc1cccc(S(=O)(=O)N2CCCCC2)c1 (centres undefined)	-6%	26	4%	-2	nt	3%
CC1(C)SC(=Nc2ccccc2)N(S(=O)(=O)c2ccccc2)C1=O	-2%	-23	3%	nt	nt	-1%
CC(=O)N[C@@H]1CONC1=O	-2%	nt	5%[11.4 µM]	nt	-5%[11.4 µM]	1%
CCCCCCCCCCCCCCCCCC(=O)NC[C@@H](COP(=O)([O-])OCC[N+](C)(C)C)OCC	nt	nt	23%	4	11%	nt
O=C(Nc1nccs1)c1sc2cc(Cl)ccc2c1Cl	?	57	-6%	6	1%	-25%[38.3 µM]
Fc1ccccc1Nc1nc2c(s1)CCc1ccccc1-2	22µM*	-23	?	nt	nt	17%
CNC(=S)N/N=C/c1cn(CCOc2cccc(OC)c2)c2ccccc12	16µM*	16	?	nt	nt	13%
CC(=O)c1cccc(NC(=S)NNC(=O)c2ccc(C)c([N+](=O)[O-])c2)c1	nt	nt	nt	nt	nt	-4%
S=C(NCc1ccccc1)NNc1ccccc1	nt	nt	nt	nt	nt	-3%
CSc1nc(N)nc(SCC(=O)CC(=O)OC(C)C)c1C#N	-19%	60	-13%	-11	-6%	-7%[38.3 µM]
COc1ccc(S(=O)(=O)N(CCc2ccccc2)CC(=O)NCc2ccc(C)cc2)cc1	nt	nt	nt	4	nt	nt
COc1ccc(CC(=O)NCc2ccc3c(c2)OCO3)cc1	-6%	?	2%	10	-6%	-5%[38.3 µM]
SMILES	HPGD block	PNC inhibitor	12-hLO inh	IMPase inh	ALOX15B inhib	IMPase Li inh
CN(Cc1ccccc1)S(=O)(=O)c1cccc2cccnc12	22µM*	?	12%	12	6%	7%[38.3 µM]
O=C(CSc1nc2cc(S(=O)(=O)N3CCOCC3)ccc2o1)NC1CCCc2ccccc21 (centres undefined)	8.9µM*	?	-12%	10	-22%	35%[38.3 µM]
CN1C(=O)/C(=C/c2ccccc2OCc2cccc(F)c2)NC1=S	4.5µM*	28	0%	13	-6%	11%
O=C(Nc1ccon1)c1sc2cc(F)ccc2c1Cl	-18%	-100*	2%	-17	nt	-5%
Cc1ccc(C2(c3ccc(C)cc3)CC2C(=O)Nc2ccc([N+](=O)[O-])cc2O)cc1 (centres undefined)	14µM*	-18	-21%	6	?	26%[38.3 µM]
c1cc(Nc2ncnc3sccc23)cc(-c2nnc3n2CCCCC3)c1	22µM*	10	-1%	5	13%	10%[38.3 µM]
Cc1ccc(C)c(NC(=O)CSc2nnc(CCCCCNC(=O)OC(C)(C)C)o2)c1	18µM*	3	-3%	10	6%	18%
COCCn1c(SCC(=O)Nc2ncc(C)s2)nc2sc3c(c2c1=O)CCC3	-10%	?	-7%	-1	26%	28%[38.3 µM]
Cc1nnc(SCc2ccc(Cl)cc2Cl)[nH]c1=O	16µM*	?	3%	-2	-2%	6%
CCn1c2ccccc2c2nc3cc(S(=O)(=O)N4CCOCC4)ccc3nc21	2µM*	?	-18%	13	-24%	-1%[38.3 µM]
CSCC[C@H](NC(=O)c1ccc(Cl)c(S(=O)(=O)N2CCCC2)c1)c1nc2ccccc2[nH]1	nt	?	18µM*	-6	4%	nt
COc1ccc(/C=C(\C#N)C(=O)NCC2CCCO2)cc1OC (centres undefined)	22µM*	?	-5%	-3	-3%	2%[38.3 µM]
N[C@@H](Cc1nn[nH]n1)C(=O)O	-1%	nt	5%[11.4 µM]	nt	-4%[11.4 µM]	5%
Cc1ccc(S(=O)(=O)N2CCCC2C(=O)OCc2ccccc2)cc1 (centres undefined)	-11%	-24	1%	nt	nt	-9%
Cc1cc(C)c2nc(-c3ccccn3)cc(C(=O)Nc3cc(C)on3)c2c1	?	-86*	7%	-1	-3%	?
CC(=O)C1=C(C)NC(SCC(=O)c2ccccc2)=C(C#N)C1c1ccco1 (centres undefined)	32µM*	11	-18%	5	-22%	2%[38.3 µM]
COc1cc(/C=N/NC(N)=O)cc(Br)c1OCc1ccc(C)cc1	-9%	?	-2%	14	4%	44%[38.3 µM]
CC(C)c1ccc(-c2nnc(N)s2)cc1	35µM*	4	2%	nt	nt	-1%
Cc1ccc2ccccc2c1[N+](=O)[O-]	-9%	nt	-5%	nt	6%	-4%
COc1cccc(-c2nc(CS(=O)(=O)CC(=O)Nc3c(C)cccc3C)c(C)o2)c1	-6%	-12	-7%	0	-1%	23%[38.3 µM]
Cc1cc(C(=O)N(C)C)sc1-c1ccccc1	6.3µM*	-3	-3%	?	nt	-7%
Cc1ccc2c(c1)C(=O)OC(C(=O)Nc1ccc(C(=O)O)cc1)C2 (centres undefined)	nt	nt	nt	8	nt	nt
Cn1c(=O)[nH]c(=O)c2c1nc(SCCN1CCOCC1)n2CCCc1ccccc1	35µM*	?	1%	-10	2%	4%[38.3 µM]
CCCOc1c(Cl)cc(/C=N/O)cc1OCC	25µM*	-1	-19%	5	5%	81%[38.3 µM]
CCn1c(SCC(=O)c2ccccc2)nnc1-c1cc2cc(Br)ccc2o1	-21%	13	-1%	-10	7%	-4%[38.3 µM]

Bioassay records: PubChem, National Center for Advancing Translational Sciences (NCATS)
